Data published in paper PMC5540273 (PLoS ONE, 2017).

These compounds were tested on RIOK3. Details: concentration: 1 μM, replicates: in singlicate; n = 1.
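Further: KINOMEscan kinase panel screen.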

| Compound | %Inh |
| --- | --- |
| CNC(=O)c1ccccc1Nc1nc(Nc2ccc(N3CCOCC3)cc2)ncc1Cl.Cl [GSK1576028] | 100% |
| c1ccc(-c2cnc3nccnn23)cc1 [AH20685] | 0% |
| CN(C)S(=O)(=O)c1cc(-c2ccc3nccc(-c4cccc(S(N)(=O)=O)c4)c3c2)cnc1N [GSK1669921] | 21% |
| COc1cccc(NC(=O)NC2CCN(c3ccnc(Nc4cc(OC)c(OC)c(OC)c4)n3)C2)c1 (stereo not drawn) [GSK1379763] | 82% |
| C[C@@H](Oc1cc(-n2cnc3cc(-c4ccnc(NCCS(C)(=O)=O)c4)ccc32)sc1C(N)=O)c1ccccc1Cl [GSK907232] | 76% |
| Fc1ccc(-c2ncn(C3CCNCC3)c2-c2ccnc(Oc3ccc(-c4ccccc4)cc3)n2)cc1 [SB-245391] | 5% |
| COc1cccc(C(=O)Nc2cccc(Oc3ccc4nc(NC(=O)C5CC5)cn4n3)c2)c1 | 39% |
| Nc1ncc(-c2cccnc2)c2scc(-c3ccc4c(c3)CCN4C(=O)Cc3ccccc3)c12 [GSK683281] | 22% |
| Cc1occc1-c1ncc(OC[C@@H](N)Cc2c[nH]c3ccccc23)cc1-c1ccc2[nH]nc(C)c2c1.O=C(O)C(F)(F)F [GSK682037] | 83% |
| Nc1n[nH]c2cnc(-c3ccccc3)cc12 [SB-642124] | 100% |
| Cc1ccc(S(=O)(=O)Nc2ccc(Nc3nccc(Nc4cccc5[nH]ncc45)n3)cc2)cc1 [GSK581271] | 34% |
| c1ccc(-c2n[nH]cc2Nc2ccnc3ccccc23)nc1 [GW694077] | 100% |
| COc1ccc(Nc2nccc(NCCNC(=O)c3cc4ccccc4s3)n2)cc1 [GSK1379896] | 0% |
| Cc1ccc(F)c(C(=O)Nc2cccc(-c3nn4ccccc4c3-c3ccnc(Nc4cccc(F)c4)n3)c2)c1F [GSK361061] | 5% |
| CC(C)(C)c1ccc2nccc(Nc3cccc(O)c3)c2c1 [GW856795] | 24% |
| COc1cc(Nc2ncc3c(C)nc(-c4cc5ccccc5[nH]4)n3n2)cc(OC)c1OC [GW869516] | 23% |
| COC(=O)Nc1nc2ccc(Oc3ccc(NC(=O)Nc4cc(C(F)(F)F)ccc4F)cc3)cc2n1C.Cl [GW692089] | 0% |
| CCCCc1nn2ncccc2c1-c1ccnc(Nc2ccc(N3CCN(C)CC3)cc2)n1 [GW684941] | 49% |
| O=C(O)C(F)(F)F.O=C(O)C(F)(F)F.O=c1[nH]ccc2nc(N[C@@H]3CCCNC3)nc(Nc3ccc(S(=O)(=O)N4CCOCC4)cc3)c12 [GSK2177277] | 82% |
| Cl.Cl.NCC(C(=O)Nc1cc(Br)c(-c2ccnc3[nH]ccc23)s1)c1ccccc1 (stereo not drawn) [GSK1269851] | 67% |
| COc1ccc(-c2coc3ccc(-c4nnc(SCc5ccc(OC)c(C(F)(F)F)c5)o4)cc23)cc1 | 9% |
| COc1cccc(-c2ccc3c(NC(=O)C4CC4)n[nH]c3n2)c1 [SB-710903] | 0% |
| Oc1cc(Nc2ccnc3cc(I)ccc23)ccc1F [GW552771] | 0% |
| COc1cc2c(cc1OCCN1CCNCC1)ncc1c3ccc(C#N)cc3[nH]c21 | 93.9% |
| CCS(=O)(=O)c1ccc(OC)c(Nc2nccc(-c3c(-c4cccc(NC(=O)c5c(F)cccc5F)c4)nn4ncccc34)n2)c1 [GSK326180] | 56% |
| Cc1cccc(Nc2nc(N[C@H]3CCNC3)ncc2C(N)=O)c1.Cl [GSK2197149] | 89% |

The compounds below were run on RIPK1. Details: concentration: 1 μM, replicates: in singlicate; n = 1.

| Compound | %Inh |
| --- | --- |
| COc1cc(Nc2nccc(N3CCC(NC(=O)Nc4cccc(C(C)=O)c4)C3)n2)cc(OC)c1OC (stereo not drawn) [GSK1379753] | 9% |
| CCn1c(-c2nonc2N)nc2c(C#CC(C)(C)O)ncc(OCCCCN)c21.O=C(O)C(F)(F)F.O=C(O)C(F)(F)F [GSK507274] | 0% |
| COc1cc(Nc2nccc(-c3c(-c4cccc(NC(=O)c5c(F)cccc5F)c4)nn4ncccc34)n2)cc(OC)c1OC [GSK327238] | 16% |
| O=C(Nc1n[nH]c2nc(-c3ccc(O)cc3)ccc12)C1CC1 [SB-710363] | 2% |
| O=c1[nH]cc(-c2ccc(N3CCOCC3)cc2)c2sc(-c3cn[nH]c3)cc12 [GSK2276055] | 18% |
| O=C(Nc1cccc(-c2nn3ccccc3c2-c2ccnc(Nc3cccc(F)c3)n2)c1)c1c(F)ccc(F)c1Cl [GSK357952] | 0% |
| CC(C)c1nc(-c2cccc(NS(=O)(=O)c3c(F)cccc3F)c2F)c(-c2ccnc(Nc3ccc(N4CCOCC4)nc3)n2)s1 [GSK2008607] | 0% |
| CC(=O)N1CCN(c2ccc(Nc3nccc(-c4sc(C(C)C)nc4-c4cccc(NS(=O)(=O)c5cccc(Cl)c5)c4)n3)cn2)CC1 [GSK1660437] | 0% |
| O=C(Nc1cccc(-c2nn3ncccc3c2-c2ccnc(Nc3ccccc3)n2)c1)c1c(F)cccc1F [GSK198271] | 0% |
| Cl.c1ccc(-c2ccc3c(Nc4ccc5[nH]ncc5c4)ccnc3c2)nc1 [GW440137] | 6% |
| Cn1cc(-c2[nH]c3cc(NC(=O)[C@H](N)C4CCCCC4)cc4c3c2C=NNC4=O)cn1 | 0% |
| CNC(=O)c1ccccc1Nc1nc(Nc2ccc(N3CCOCC3)cc2)ncc1Cl.Cl [GSK1576028] | 36% |
| c1ccc(-c2cnc3nccnn23)cc1 [AH20685] | 0% |
| CN(C)S(=O)(=O)c1cc(-c2ccc3nccc(-c4cccc(S(N)(=O)=O)c4)c3c2)cnc1N [GSK1669921] | 4% |
| COc1cccc(NC(=O)NC2CCN(c3ccnc(Nc4cc(OC)c(OC)c(OC)c4)n3)C2)c1 (stereo not drawn) [GSK1379763] | 6% |
| C[C@@H](Oc1cc(-n2cnc3cc(-c4ccnc(NCCS(C)(=O)=O)c4)ccc32)sc1C(N)=O)c1ccccc1Cl [GSK907232] | 45% |
| Fc1ccc(-c2ncn(C3CCNCC3)c2-c2ccnc(Oc3ccc(-c4ccccc4)cc3)n2)cc1 [SB-245391] | 0% |
| COc1cccc(C(=O)Nc2cccc(Oc3ccc4nc(NC(=O)C5CC5)cn4n3)c2)c1 | 20% |
| Nc1ncc(-c2cccnc2)c2scc(-c3ccc4c(c3)CCN4C(=O)Cc3ccccc3)c12 [GSK683281] | 100% |

| Compound | %Inh |
| --- | --- |
| Cc1occc1-c1ncc(OC[C@@H](N)Cc2c[nH]c3ccccc23)cc1-c1ccc2[nH]nc(C)c2c1.O=C(O)C(F)(F)F [GSK682037] | 0% |
| Nc1n[nH]c2cnc(-c3ccccc3)cc12 [SB-642124] | 30% |
| Cc1ccc(S(=O)(=O)Nc2ccc(Nc3nccc(Nc4cccc5[nH]ncc45)n3)cc2)cc1 [GSK581271] | 5% |
| c1ccc(-c2n[nH]cc2Nc2ccnc3ccccc23)nc1 [GW694077] | 0% |
| COc1ccc(Nc2nccc(NCCNC(=O)c3cc4ccccc4s3)n2)cc1 [GSK1379896] | 0% |
| Cc1ccc(F)c(C(=O)Nc2cccc(-c3nn4ccccc4c3-c3ccnc(Nc4cccc(F)c4)n3)c2)c1F [GSK361061] | 2% |
| CC(C)(C)c1ccc2nccc(Nc3cccc(O)c3)c2c1 [GW856795] | 0% |
| COc1cc(Nc2ncc3c(C)nc(-c4cc5ccccc5[nH]4)n3n2)cc(OC)c1OC [GW869516] | 26% |
| COC(=O)Nc1nc2ccc(Oc3ccc(NC(=O)Nc4cc(C(F)(F)F)ccc4F)cc3)cc2n1C.Cl [GW692089] | 39% |
| CCCCc1nn2ncccc2c1-c1ccnc(Nc2ccc(N3CCN(C)CC3)cc2)n1 [GW684941] | 22% |
| O=C(O)C(F)(F)F.O=C(O)C(F)(F)F.O=c1[nH]ccc2nc(N[C@@H]3CCCNC3)nc(Nc3ccc(S(=O)(=O)N4CCOCC4)cc3)c12 [GSK2177277] | 0% |
| Cl.Cl.NCC(C(=O)Nc1cc(Br)c(-c2ccnc3[nH]ccc23)s1)c1ccccc1 (stereo not drawn) [GSK1269851] | 0% |
| COc1ccc(-c2coc3ccc(-c4nnc(SCc5ccc(OC)c(C(F)(F)F)c5)o4)cc23)cc1 | 9% |
| COc1cccc(-c2ccc3c(NC(=O)C4CC4)n[nH]c3n2)c1 [SB-710903] | 99.5% |
| Oc1cc(Nc2ccnc3cc(I)ccc23)ccc1F [GW552771] | 0% |
| COc1cc2c(cc1OCCN1CCNCC1)ncc1c3ccc(C#N)cc3[nH]c21 | 0% |
| CCS(=O)(=O)c1ccc(OC)c(Nc2nccc(-c3c(-c4cccc(NC(=O)c5c(F)cccc5F)c4)nn4ncccc34)n2)c1 [GSK326180] | 0% |
| Cc1cccc(Nc2nc(N[C@H]3CCNC3)ncc2C(N)=O)c1.Cl [GSK2197149] | 0% |
